Inconclusive results are not listed. Activity calls are given as the source filed them. Rule for the calls: active = hit-call score of the fitted dose curve at least 0.9, where 1 is the maximum; inconclusive = response in the unintended direction; inactive = score below 0.9.

Glyceraldehyde-3-phosphate dehydrogenase (Homo sapiens), sequence (P04406 whole entry, looked up): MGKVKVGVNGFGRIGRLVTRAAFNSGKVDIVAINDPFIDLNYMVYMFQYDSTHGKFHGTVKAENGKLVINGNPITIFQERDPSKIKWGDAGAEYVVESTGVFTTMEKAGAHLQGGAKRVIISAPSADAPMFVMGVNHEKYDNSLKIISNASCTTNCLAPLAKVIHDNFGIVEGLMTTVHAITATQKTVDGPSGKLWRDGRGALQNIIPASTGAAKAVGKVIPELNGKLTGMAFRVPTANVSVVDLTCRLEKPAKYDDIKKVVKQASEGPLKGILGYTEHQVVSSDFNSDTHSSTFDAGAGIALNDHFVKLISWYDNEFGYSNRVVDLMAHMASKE

Read-out in this test: Glyceraldehyde-3-phosphate dehydrogenase (Homo sapiens) (UniProt P04406)
The test can be described thus: CLD_GAPDH_24hr: CellzDirect (CLD) Gene Expression Assay for Baseline Control (Glyceraldehyde 3-phosphate dehydrogenase) at 24 hours (AID 2283692). Here is the method: CLD_24hr is a cell-based, multiplexed-readout assay that uses hepatocyte, a human liver primary cell, with measurements taken at 24 hours after chemical dosing in a 96-well plate.CLD_GAPDH_24hr is one of 16 assay component(s) measured or calculated from the CLD_24hr assay. It is designed to make measurements of mRNA induction, a form of inducible reporter, as detected with chemiluminescence signals by Quantitative Nuclease Protection Assay (qNPA) technology.Data from the assay component CLD_GAPDH_24hr was analyzed at the endpoint, CLD_GAPDH_24hr, in the positive analysis fitting direction relative to DMSO as the negative control and baseline of activity. Using a type of inducible reporter, gain-of-signal activity can be used to understand changes in the reporter gene as they relate to the gene GAPDH. Furthermore, this assay endpoint can be referred to as a secondary readout, because this assay has produced multiple assay endpoints where this one serves a background control function. To generalize the intended target to other relatable targets, this assay endpoint is annotated to the background measurement intended target family, where subfamily is baseline control.
Human hepatocyte cultures were treated daily for two consecutive days with fresh dosing solutions containing appropriate concentrations of the 320 ToxCast chemicals (chemical identities were blinded to CellzDirect and other ToxCast collaborators), vehicle control (0.2% DMSO), and positive control inducers as summarized in Table 1. Due to the large number of treatment groups and chemicals examined, the ToxCast chemicals were divided into two groups (spanning two independent cultures of hepatocytes from separate donor preparations (Hu778: ToxCast plates 1 and 2; Hu776: ToxCast plates 3 and 4). Each preparation of human hepatocyte cultures was treated with respective vehicle control, medium only control, set of six positive controls/reference chemicals for the five hepatic receptor pathways, and a subset of eight of the ToxCast chemicals (indoxacarb, pyrithiobac-sodium, norflurazon, cyhalofop-butyl, methomyl, thiram, acetochlor, and propiconazole). These replicate data, coupled with internal replicates designed within the blinded ToxCast chemical library, provided additional data to evaluate interindividual differences between hepatocyte preparations and their potential impact on chemical profiles.Cell morphology and integrity were evaluated using phase-contrast microscopy as an indicator of hepatocyte cell health (Tyson & Green, 1987). Cultures for each treatment group (i.e., media, vehicle [0.2% DMSO], positive control inducers [multiple concentrations], and the ToxCast chemicals [multiple concentrations]) were observed and cell morphology was assessed relative to vehicle control cultures at each harvest time point (0, 6, 24, or 48 h). […] Images were evaluated at the conclusion of the study to assess changes in cell integrity and account for the effects of chemical exposure on uncharacteristic changes in concentration-dependent gene expression profiles. The results from these determinations of apparent cytotoxicity were annotated (yes/no) alongside the corresponding qNPA data for reference.At the conclusion of each treatment period, hepatocyte cultures (96-well) were washed with 1 volume of HBSS, lysed by addition of 25 ul ArrayPlate lysis buffer (HTG, Tucson, AZ), and 70 ul/well of Denaturation Oil, denatured by incubation at 95C for 10 min, and frozen at approximately -70C until analysis by nuclease protection assay (qNPA) (Roberts et al., 2007). For qNPA analysis, cell lysates were thawed at 50C for approximately 30 min, qNPA probes were added, and samples were incubated at 95C for 10 min to begin the detection process by denaturing the target RNA, dissociating the duplexes and secondary structure hybridization. At the conclusion of the hybridization period, S1 nuclease reagent was added to each sample to digest all nonprotected nucleotides at 50C for 60-90 min. […]
`CC(C)C1(C)N=C(c2nc3ccccc3cc2C(=O)O)NC1=O` (stereo not drawn): the compound was called inactive.

In the case of `COP(N)(=O)SC` (stereo not drawn), the compound was classed as inactive.

For the compound `O=C(O)COc1nc(Cl)c(Cl)cc1Cl`, the call was inactive.

`CCCCNC(=O)n1c(NC(=O)OC)nc2ccccc21`: the compound was classed as inactive.

For the compound `CCCCC(CC)COC(=O)c1ccccc1C(=O)OCC(CC)CCCC` (stereo not drawn), the compound was called inactive.

`COc1nc(C)nc(NC(=O)NS(=O)(=O)c2ccccc2CCC(F)(F)F)n1`: the compound was classed as inactive.

With `N#CC(CCc1ccc(Cl)cc1)(Cn1cncn1)c1ccccc1` (stereo not drawn), the compound was classed as inactive.

`CC(Oc1ccc(Cl)cc1Cl)C(=O)O` (stereo not drawn): the result was inactive.

For `CNC(=S)S`, the call was inactive.

In the case of `COC(=O)C(C)Oc1ccc(Oc2ccc(Cl)cc2Cl)cc1` (stereo not drawn), the result was inactive.

On to `COC(=O)c1ccccc1C(=O)OC`, for which the compound was called inactive.

On to `C=CCC1=C(C)C(OC(=O)C2C(C=C(C)C)C2(C)C)CC1=O` (stereo not drawn), for which the compound was called inactive.

For `CN(C)C(=S)SSC(=S)N(C)C`, the outcome was inactive.

`Cc1ccc(-c2c(Cl)nc(C#N)n2S(=O)(=O)N(C)C)cc1`: the result was inactive.

Turning to `Oc1ccccc1-c1ccccc1`, the compound was classed as inactive.

For the compound `COC(=O)C=C(C)OP(=O)(OC)OC`, the compound was classed as inactive.

In the case of `CCCCOC(=O)c1ccccc1C(=O)OCCCC`, the outcome was inactive.

Regarding `CCON=C(CC)C1=C(O)CC(c2c(C)cc(C)cc2C)CC1=O` (stereo not drawn), the outcome was inactive.

On to `COP(=S)(OC)Oc1nc(Cl)c(Cl)cc1Cl`, for which the compound was classed as inactive.

`C=CC1(C)OC(=O)N(c2cc(Cl)cc(Cl)c2)C1=O` (stereo not drawn): the compound was classed as inactive.

Turning to `CCCCNC(=O)OCC#CI`, the call was inactive.

Turning to `COc1nc(C)nc(NC(=O)NS(=O)(=O)c2ccccc2Cl)n1`, the compound was classed as inactive.

Consider `N#Cc1cc(Br)c(O)c(Br)c1`, for which the outcome was inactive.
